In all, about 39,000 compounds went through this assay and about 3,300 (8.5%) were called active. The list comes from a sample in which actives are over-represented; it also holds similar structures and randomly drawn compounds.

This assay relates to HepG2. Briefly: cytotoxicity call (relative viability < 0.9). As to conditions: 10 µM.
In the case of `COc1ccc(CC2c3cc(OC)c(OC)cc3CC[N+]2(C)CCC(=O)OCCCCCOC(=O)CC[N+]2(C)CCc3cc(OC)c(OC)cc3C2Cc2ccc(OC)c(OC)c2)cc1OC.O=S(=O)([O-])c1ccccc1.O=S(=O)([O-])c1ccccc1` (stereo not drawn), the cytotoxicity call was “inactive”.

Consider `O=C(Cc1ccncc1)NCC[C@@H]1CC[C@@H](NC(=O)C2CCOCC2)[C@H](CO)O1`, for which the cytotoxicity call is “inactive”.

Regarding `C[C@@H]1CN([C@@H](C)CO)C(=O)c2cc(NC(=O)CCN3CCOCC3)ccc2O[C@@H]1CN(C)Cc1ccccc1`, the cytotoxicity call was “inactive”.

In the case of `C[C@@H]1CCCCO[C@@H](CN(C)S(=O)(=O)c2ccccc2)[C@@H](C)CN([C@@H](C)CO)C(=O)c2cc(NC(=O)Nc3ccc(F)cc3)ccc2O1`, the cytotoxicity call was “inactive”.

On to `COc1ccccc1OCC(O)CO` (stereo not drawn), for which the cytotoxicity call was “inactive”.

As to `C[C@@H]1CN([C@@H](C)CO)C(=O)Cc2cc(NC(=O)CCCCCC(=O)Nc3ccccc3N)ccc2O[C@@H]1CN(C)C(=O)Nc1cccc2ccccc12`, the cytotoxicity call was “inactive”.

As to `COc1cccc(S(=O)(=O)N(C)C[C@H]2OCc3cnnn3CCCC(=O)N([C@H](C)CO)C[C@@H]2C)c1`, the cytotoxicity call was “inactive”.

`Cc1noc(C)c1NC(=O)N(C)C[C@H]1OCCCC[C@H](C)Oc2ccc(NS(=O)(=O)c3ccccc3)cc2C(=O)N([C@@H](C)CO)C[C@@H]1C`: the cytotoxicity call was “inactive”.

For the compound `COC1C(O)CC(=O)OC(C)CC=CC=CC(O)C(C)CC(CC=O)C1OC1OC(C)C(OC2CC(C)(O)C(OC(=O)CC(C)C)C(C)O2)C(N(C)C)C1O` (stereo not drawn) [KITASAMYCINS [A1 shown] ], the cytotoxicity call is “inactive”.

For `C[C@H](CO)N1C[C@H](C)[C@@H](CN(C)Cc2ccc(Oc3ccccc3)cc2)Oc2ccc(NC(=O)Nc3ccc(C(F)(F)F)cc3)cc2C1=O`, the cytotoxicity call was “inactive”.

In the case of `C[C@@H]1CN([C@@H](C)CO)C(=O)CCCn2nncc2CO[C@@H]1CN(C)S(=O)(=O)c1ccc2c(c1)OCCCO2`, the cytotoxicity call is “inactive”.

`O=C(C[C@H]1C[C@@H]2c3cc(NC(=O)NC4CCCC4)ccc3O[C@@H]2[C@@H](CO)O1)NCCN1CCCCC1`: the cytotoxicity call is “inactive”.

Consider `O=C(C[C@@H]1C[C@@H]2c3cc(NC(=O)Nc4ccc(C(F)(F)F)cc4)ccc3O[C@@H]2[C@@H](CO)O1)NC1CCCCC1`, for which the cytotoxicity call is “inactive”.

On to `C[C@@H]1CCCCO[C@@H](CN(C)S(=O)(=O)c2ccc(Cl)cc2)[C@H](C)CN([C@H](C)CO)C(=O)c2cc(NS(=O)(=O)c3cccs3)ccc2O1`, for which the cytotoxicity call was “active”.

In the case of `C[C@@H]1CN([C@@H](C)CO)C(=O)c2cc(NC(=O)CCCN(C)C)ccc2O[C@@H]1CN(C)Cc1ccc(C(=O)O)cc1`, the cytotoxicity call is “inactive”.

With `C[C@@H]1CN([C@@H](C)CO)C(=O)Cc2cc(NC(=O)c3ccncc3)ccc2O[C@H]1CN(C)S(=O)(=O)c1ccc(F)cc1`, the cytotoxicity call is “inactive”.

`C[C@@H]1CN([C@@H](C)CO)C(=O)c2cccc(NC(=O)CCCCCC(=O)Nc3ccccc3N)c2O[C@H]1CN(C)Cc1ccc(C(F)(F)F)cc1`: the cytotoxicity call is “inactive”.

With `CC(C)(C)[S@](=O)N1Cc2cc(C(=O)N[C@@H]3CCN(Cc4ccccc4)C3)nc(-c3cccc(-c4cccnc4)c3)c2[C@@H]1CCO`, the cytotoxicity call is “inactive”.

Turning to `Cc1ccc(S(=O)(=O)Nc2ccc3c(c2)C(=O)N([C@@H](C)CO)C[C@H](C)[C@H](CN(C)C(=O)Nc2cccc4ccccc24)O3)cc1`, the cytotoxicity call was “inactive”.

Take `CN(C)Cc1nc(=O)c2ccccc2[nH]1`: the cytotoxicity call was “inactive”.

In the case of `COc1ccc(-c2cnc3c(c2)C(=O)N([C@H](C)CO)C[C@H](C)[C@@H](CN(C)C(=O)Cc2ccccn2)O3)cc1`, the cytotoxicity call was “inactive”.

Take `C=CCNC(=O)[C@H]1[C@@H]2C(=O)O[C@@H](c3ccccc3)[C@@H](c3ccccc3)N2[C@@H](c2ccccc2OCCO)[C@]12C(=O)N(C(=O)OCCOC)c1ccc(C#CC3(O)CCCCCC3)cc12`: the cytotoxicity call is “active”.

On to `Cc1ccc(S(=O)(=O)N[C@@H](Cc2ccccc2)C(=O)NCCn2cc(-c3cccc(/C=C/C(=O)NO)c3)nn2)cc1`, for which the cytotoxicity call is “inactive”.

Regarding `Cc1ccc(S(=O)(=O)Nc2cccc3c2O[C@H](CN(C)C(=O)Nc2cccc4ccccc24)[C@@H](C)CN([C@@H](C)CO)C3=O)cc1`, the cytotoxicity call was “active”.

Turning to `CC(C)(C)[S@@](=O)N1Cc2cc(C(=O)N3CCCCC3)nc(-c3cccc(-c4ccccc4F)c3)c2[C@H]1CCO`, the cytotoxicity call was “inactive”.

Regarding `c1ccc(Cn2c(-c3ccc(OC[C@H](C4CCNCC4)n4c(-c5ccccc5)nc5ccccc54)cc3)nc3ccccc32)cc1`, the cytotoxicity call was “active”.

Take `COc1ccc(CN(C)C[C@@H]2OCCCC[C@@H](C)Oc3ccc(NC(=O)Nc4ccc(OC)cc4)cc3C(=O)N([C@@H](C)CO)C[C@@H]2C)cc1`: the cytotoxicity call was “active”.

Turning to `COc1ccc(S(=O)(=O)Nc2cccc3c2O[C@H](CN(C)S(=O)(=O)c2c(C)noc2C)[C@@H](C)CN([C@H](C)CO)C3=O)cc1`, the cytotoxicity call was “inactive”.

With `CN1CCN(C(=O)C[C@H]2C=C[C@@H](NC(=O)Cc3ccccn3)[C@@H](CO)O2)CC1`, the cytotoxicity call is “inactive”.

On to `C[C@H]1CN([C@@H](C)CO)C(=O)c2cc(NC(=O)CCC(F)(F)F)ccc2O[C@@H]1CN(C)Cc1ccc(Oc2ccccc2)cc1`, for which the cytotoxicity call was “inactive”.

As for `C[C@@H]1CCCCO[C@H](CN(C)Cc2ccccc2)[C@@H](C)CN([C@@H](C)CO)C(=O)c2cc(NC(=O)Nc3cccc4ccccc34)ccc2O1`, the cytotoxicity call was “active”.

Regarding `C[C@@H]1CCCCO[C@H](CN(C)C(=O)Nc2ccc(C(F)(F)F)cc2)[C@H](C)CN([C@H](C)CO)C(=O)c2cc(NS(=O)(=O)c3ccccc3)ccc2O1`, the cytotoxicity call is “active”.

Turning to `COc1ccc(OCCN2CCC(C(=O)N[C@@H](c3ccc(F)cc3)c3ccc4ccccc4n3)CC2)cc1`, the cytotoxicity call is “active”.

For the compound `Cc1ccc(S(=O)(=O)Nc2ccc3c(c2)C(=O)N([C@H](C)CO)C[C@@H](C)[C@H](CN(C)C(=O)NC2CCCCC2)OCCCC[C@@H](C)O3)cc1`, the cytotoxicity call is “inactive”.

On to `O=C(CCCCCCC(=O)Nc1ccc([C@H]2O[C@@H](COc3ccccc3)C[C@H](c3ccccc3)O2)cc1)NO`, for which the cytotoxicity call was “inactive”.

As for `C[C@@H]1CCCCO[C@H](CN(C)C(=O)Nc2ccc(C(F)(F)F)cc2)[C@@H](C)CN([C@H](C)CO)C(=O)c2cc(NS(=O)(=O)c3ccc(F)cc3)ccc2O1`, the cytotoxicity call is “inactive”.

Consider `COc1ccc(S(=O)(=O)Nc2ccc3c(c2)C(=O)N([C@H](C)CO)C[C@@H](C)[C@H](CN(C)S(=O)(=O)c2ccc(Cl)cc2)OCCCC[C@H](C)O3)cc1`, for which the cytotoxicity call is “inactive”.

In the case of `C[C@@H]1CN([C@@H](C)CO)C(=O)c2cc(NC(=O)Nc3ccccc3)ccc2O[C@@H](C)CCCCO[C@@H]1CN(C)Cc1ccc2c(c1)OCO2`, the cytotoxicity call was “active”.

`Cn1cnc(CCNC(=O)C[C@H]2CC[C@@H]3[C@H](COC[C@@H](O)CN3C(=O)C3CC3)O2)c1`: the cytotoxicity call is “inactive”.

In the case of `Cc1ccc(S(=O)(=O)N2C[C@H](O)COC[C@@H]3O[C@H](CC(=O)NCc4ccc(Cl)c(Cl)c4)CC[C@H]32)cc1`, the cytotoxicity call was “active”.

Consider `C[C@@H]1CCCCO[C@H](CN(C)CC2CCCCC2)[C@H](C)CN([C@@H](C)CO)C(=O)c2cc(NC(=O)Nc3ccc4c(c3)OCO4)ccc2O1`, for which the cytotoxicity call was “active”.

With `C[C@@H]1CN([C@@H](C)CO)C(=O)Cc2cc(NS(C)(=O)=O)ccc2O[C@H]1CN(C)C(=O)NC1CCCCC1`, the cytotoxicity call was “inactive”.

As to `Cn1nccc1C(=O)NCCN`, the cytotoxicity call is “inactive”.

As to `Brc1ccc(CSc2c[nH]c3ccccc23)cc1`, the cytotoxicity call was “active”.

Turning to `Cc1ccc(S(=O)(=O)Nc2ccc3c(c2)C(=O)N([C@H](C)CO)C[C@H](C)[C@H](CN(C)Cc2ccc(-c4ccccc4)cc2)O3)cc1`, the cytotoxicity call is “active”.

`Cc1ccc(C(=O)N(CCCN)[C@@H](c2oc3cc(Cl)ccc3c(=O)c2Cc2ccccc2)C(C)C)cc1`: the cytotoxicity call was “active”.

Regarding `Cc1noc(C)c1NC(=O)Nc1ccc2c(c1)C(=O)N([C@@H](C)CO)C[C@H](C)[C@@H](CN(C)Cc1ccc(Cl)c(Cl)c1)O2`, the cytotoxicity call is “inactive”.

`NC(=NC(=O)N1CCOCC1)c1ccccc1`: the cytotoxicity call was “inactive”.

`CCCNC(=O)Nc1ccc2c(c1)OC[C@H](C)N(C(=O)C1CCOCC1)C[C@@H](C)[C@@H](OC)CN(C)C2=O`: the cytotoxicity call is “inactive”.

Take `C[C@H]1CN([C@@H](C)CO)C(=O)c2cc(NC(=O)Nc3ccc4c(c3)OCO4)ccc2O[C@@H]1CN(C)Cc1ccc(C(F)(F)F)cc1`: the cytotoxicity call is “inactive”.

Consider `C[C@H](CO)N1C[C@H](C)[C@H](CN(C)C(=O)Nc2ccc(C(F)(F)F)cc2)Oc2ccc(NC(=O)C3CCCCC3)cc2CC1=O`, for which the cytotoxicity call is “inactive”.

On to `COc1ccc(S(=O)(=O)Nc2ccc3c(c2)C(=O)N([C@@H](C)CO)C[C@H](C)[C@@H](CN(C)Cc2ccc(Cl)c(Cl)c2)O3)cc1`, for which the cytotoxicity call is “inactive”.

On to `C[C@H]1CN([C@@H](C)CO)C(=O)c2cccc(NC(=O)c3ccc(-c4nccs4)cc3)c2O[C@H]1CN(C)C(=O)Nc1ccc(C(F)(F)F)cc1`, for which the cytotoxicity call was “inactive”.

As to `C[C@H](CO)N1C[C@H](C)[C@@H](CN(C)C(=O)Cc2ccccc2)OCCCC[C@H](C)Oc2ccc(NC(=O)Cc3ccccc3)cc2C1=O`, the cytotoxicity call is “inactive”.

In the case of `COc1ccccc1C#Cc1cnc2c(c1)C(=O)N([C@H](C)CO)C[C@@H](C)[C@@H](CN(C)S(=O)(=O)c1cn(C)cn1)O2`, the cytotoxicity call is “inactive”.

Regarding `C[C@H](CO)N1C[C@H](C)[C@H](CN(C)Cc2cccc(C(F)(F)F)c2)Oc2ncc(-c3cccc(F)c3)cc2C1=O`, the cytotoxicity call was “active”.

With `C[C@@H]1CN([C@H](C)CO)C(=O)Cc2cc(NC(=O)Nc3cccc4ccccc34)ccc2O[C@H]1CN(C)CC1CCCCC1`, the cytotoxicity call is “inactive”.

With `Cc1ccc(-c2cnc3c(c2)C(=O)N([C@H](C)CO)C[C@H](C)[C@@H](CN(C)C(=O)Cc2ccncc2)O3)cc1`, the cytotoxicity call is “inactive”.

Regarding `C[C@@H]1CN([C@@H](C)CO)C(=O)c2cc(NC(=O)Cc3ccccc3)ccc2O[C@@H](C)CCCCO[C@@H]1CN(C)Cc1ccccc1`, the cytotoxicity call was “inactive”.

The values are drawn from the antibiotic and cytotoxicity screens of Wong et al. (2023).
